Screening data from PubChem.
Pf apPOL inh – Pf-apPOL DNA polymerase inhibition; inhibition, % at 10 µM; Recombinant Pf-apPOL, molecular beacon fluorescence, 1.5 h; 210,000 compounds, 0.25% hits; AID 1794808
mHTT CaM bind – mHTT-calmodulin interaction abrogation; AID 1671202; AlphaScreen His-mHTT/GST-CaM binding, luminescence; 190,000 compounds, 3.6% hits; inhibition, % at 15 µM
A number is an active result; ! = not confirmed by another sample. This is one part of a sample in which hits are shown more often than they occur. Cut-off read from the data, not from the text of the source: active = inhibition above about 50%; inactive = the rest.

Screening O=C1C(=CC=Cc2ccco2)Oc2cc(O)ccc21 returned Pf apPOL inh 51 and mHTT CaM bind 58!.
For CC(=O)Nc1ccc(C(=O)NCc2cccc(Cl)c2)c(N2CCOCC2)c1 the results were Pf apPOL inh inactive and mHTT CaM bind inactive.
`CCCn1cc2c3c(cccc31)CN(C(=O)c1cccc(F)c1)CC2` gave Pf apPOL inh inactive and mHTT CaM bind 66.
For CCOc1ccc(C(=O)Nc2c3c(nn2-c2ccc([N+](=O)[O-])cc2)CS(=O)(=O)C3)cc1 the results were Pf apPOL inh inactive and mHTT CaM bind inactive.
CC(C)C(C(=O)Nc1cccc(C(F)(F)F)c1)N1C(=O)c2ccccc2C1=O (stereo not drawn) was read as Pf apPOL inh inactive and mHTT CaM bind inactive.
Screening O=S(=O)(NC1CCN(Cc2ccccc2)CC1)c1ccc2nc(-c3ccccc3)[nH]c2c1 returned Pf apPOL inh inactive and mHTT CaM bind 87.
For Cc1[nH]n(-c2ccccc2)c(=O)c1C(c1ccco1)c1c(C)[nH]n(-c2ccccc2)c1=O the results were Pf apPOL inh inactive and mHTT CaM bind 54.
Cc1cc(N2C(=O)CCC2(C)C(=O)NC2CCCC2)ccc1Br (stereo not drawn) was read as Pf apPOL inh inactive and mHTT CaM bind inactive.
COc1cc(OC)c2ccc(=O)oc2c1C(CC(=O)N1CCOCC1)c1ccc2c(c1)OCO2 (stereo not drawn) was read as Pf apPOL inh inactive and mHTT CaM bind inactive.
Screening CN(C)c1ccc(Nc2nc(-c3ccncc3)cs2)cc1 returned Pf apPOL inh inactive and mHTT CaM bind inactive.
`Cn1c(=O)c2c(nc3n2C(c2ccccc2)C(c2ccc(-c4ccccc4)cc2)=NN3)n(C)c1=O` (stereo not drawn) gave mHTT CaM bind inactive.
For O=C(Nc1ccccc1)N1CCc2[nH]cnc2C1c1ccccn1 (stereo not drawn) the results were Pf apPOL inh inactive and mHTT CaM bind 50.8.
For Cc1nc2nc(SCC(=O)N3CCC(C)CC3)nn2c(C)c1Cc1ccc(Cl)cc1 the results were Pf apPOL inh inactive and mHTT CaM bind 52.
Screening C=C1CCN([C@@H](CC(C)C)C(=O)Nc2ccc(OC)cc2)S(=O)(=O)c2ccccc21 returned Pf apPOL inh inactive and mHTT CaM bind inactive.
For CCn1ccc2c(cc(C(=O)Nc3ccc(OC(F)(F)F)cc3)n2C)c1=O the results were Pf apPOL inh inactive and mHTT CaM bind inactive.
For Cc1ccc2c(C)nc(N=C(N)N)nc2c1 the results were Pf apPOL inh inactive and mHTT CaM bind inactive.
Screening NS(=O)(=O)c1ccc(-c2ccc(C=O)o2)cc1 returned Pf apPOL inh inactive and mHTT CaM bind inactive.
For Cc1[nH]c(=O)[nH]c(=O)c1CC(=O)N1CCN(c2ccccn2)CC1 the results were Pf apPOL inh inactive and mHTT CaM bind inactive.
`N#Cc1ccc(Oc2ccc(N)cc2)cc1` gave Pf apPOL inh inactive and mHTT CaM bind inactive.
For Cc1ccc(Cl)cc1NC(=O)c1ccccc1I the results were Pf apPOL inh inactive and mHTT CaM bind inactive.
For Cc1cccc(CN2C(=O)CCc3c(C)nc(C)nc32)c1 the results were Pf apPOL inh 51 and mHTT CaM bind inactive.
`CCOC(=O)CC[C@H]1CC[C@]2(CCCN(C(=O)c3ccno3)C2)O1` gave Pf apPOL inh inactive and mHTT CaM bind 78.
Screening COc1ccccc1CN1CCc2nc(N3CCN(c4ccccc4F)CC3)ncc2C1 returned Pf apPOL inh inactive and mHTT CaM bind inactive.
CCC[C@H]1[C@@H](OC(=O)NCc2cccc(C(F)(F)F)c2)CC[C@@]23CCCN2C(=O)CCC[C@@H]13 was read as Pf apPOL inh inactive and mHTT CaM bind inactive.
`Cc1ccccc1C(=O)Nc1nnc(C2CC(=O)N(c3ccc(S(C)(=O)=O)cc3)C2)o1` (stereo not drawn) gave Pf apPOL inh inactive and mHTT CaM bind inactive.
CC(=O)NC(c1cccs1)c1cc([N+](=O)[O-])c2cccnc2c1O (stereo not drawn) was read as Pf apPOL inh inactive and mHTT CaM bind 100.
Screening NS(=O)(=O)c1ccc(-n2cccc2/C=N/n2cnnc2)cc1 returned mHTT CaM bind inactive.
For CC1=NN(c2cc(Cl)c(S(=O)(=O)O)cc2Cl)C(=O)C1 the results were Pf apPOL inh inactive and mHTT CaM bind inactive.
`COc1cc(CN2CCCCCC2)cc([N+](=O)[O-])c1O` gave Pf apPOL inh inactive and mHTT CaM bind inactive.
Screening COc1ccc(-c2c3c(=O)n(C)c(=O)n(C)c3cn2-c2ccccc2)cc1 returned Pf apPOL inh inactive and mHTT CaM bind inactive.
For Cn1nc(C(=O)N2CCc3c(nc4cc(-c5ccccc5)[nH]n4c3=O)C2)c2ccccc21 the results were Pf apPOL inh inactive and mHTT CaM bind 61.
O=C(c1ccnc(-c2cccs2)c1)N1CCCCCC1 was read as Pf apPOL inh inactive and mHTT CaM bind inactive.
`Cc1ccc(C)c(C2=NC3(CCN(C)CC3)NC(c3cc(Cl)ccc3O)C2)c1` (stereo not drawn) gave Pf apPOL inh inactive and mHTT CaM bind 98.2.
Screening COc1cccc(/C=C2\CCC3=C2OC(N)=C(C#N)C3c2cccc(OC)c2)c1 (stereo not drawn) returned Pf apPOL inh inactive and mHTT CaM bind 78.0.
For O=C(c1cccc(F)c1)N1CCC(n2c(-c3ccco3)nc3cccnc32)C1 (stereo not drawn) the results were Pf apPOL inh inactive and mHTT CaM bind inactive.
For Cc1ccc(CN2CCN(C3CCN(C(=O)Nc4cccc(C)c4C)CC3)C2=O)cc1 the results were Pf apPOL inh inactive and mHTT CaM bind inactive.
`O[C@H]1CN(Cc2cccs2)[C@@H](c2ccccc2)C[C@@H]1n1cc(C2CC2)nn1` gave Pf apPOL inh inactive and mHTT CaM bind inactive.
`O=C1NC(=O)/C(=C/c2cc(Br)cc(Cl)c2O)S1` gave Pf apPOL inh inactive and mHTT CaM bind 60.
For CCOC(CCNC(=O)C1c2cc(OC)c(OC)cc2C(=O)N(C)C1c1cccs1)OCC (stereo not drawn) the results were Pf apPOL inh inactive and mHTT CaM bind inactive.
For O=S(=O)(c1c(F)cccc1F)N(CCc1ccc(F)cc1)C[C@@H](O)COCc1ccccc1 the results were Pf apPOL inh inactive and mHTT CaM bind 99.
O=C(NC1CCCCC1)N1CCN(c2ccc3nnc(-c4ccco4)n3n2)CC1 was read as Pf apPOL inh inactive and mHTT CaM bind inactive.
For Cc1nc2c(C(=O)NCc3ccccc3Cl)c[nH]n2c(=O)c1Cc1ccccc1F the results were Pf apPOL inh inactive and mHTT CaM bind inactive.
`O=S(=O)(NCc1ccco1)c1ccc2[nH]c3c(c2c1)CCCCC3` gave Pf apPOL inh inactive and mHTT CaM bind 87.
Screening COc1cc(OC)cc(C(=O)Nc2c3c(nn2-c2cccc(C)c2)CSC3)c1 returned Pf apPOL inh inactive and mHTT CaM bind inactive.
`c1cncc(-c2noc(C3CCCCN3Cc3ccco3)n2)c1` (stereo not drawn) gave Pf apPOL inh inactive and mHTT CaM bind inactive.
COc1cc(C(=O)Nc2c3c(nn2-c2ccc(C)cc2C)CSC3)cc(OC)c1OC was read as Pf apPOL inh inactive and mHTT CaM bind inactive.
COc1cc(/C=C2/SC(=O)NC2=O)cc(OC)c1OC was read as Pf apPOL inh inactive and mHTT CaM bind inactive.
`CCCCCCC(=O)N1C/C=C\C(c2ccc(OC)cc2)N(Cc2ccc(F)cc2)C(=O)C1` (stereo not drawn) gave Pf apPOL inh inactive and mHTT CaM bind 62.
`Cc1ccc(CNC(=O)C2CCCN(C(=O)c3cccc(C(F)(F)F)c3)C2)cc1` (stereo not drawn) gave Pf apPOL inh inactive and mHTT CaM bind inactive.
CC1CCc2c(sc3ncnc(NCCN4CCOCC4)c23)C1 (stereo not drawn) was read as Pf apPOL inh inactive and mHTT CaM bind inactive.
